Records with an inconclusive call do not appear. A call without a number means that no potency is given here. A number with no mark means an inactive call. Calls of active or inactive are those of the source. Calls follow the shape of the dose curve; as a rule, active = well fitted inhibition curve with a large enough effect in the repeat runs; inconclusive = weak or mixed curves; inactive = flat fitted curve, though single readings scatter.
Potency is read from the fitted curve at half-maximal effect.

This assay can be described thus: qHTS assay to identify small molecule HDAC inhibitors (AID 1259364). Also: nearly all actives have a fitted effect of over 45% in size. As to activity change, negative = inhibition: top concentration of the series differs between compounds. As to conditions: HCT-116 HDAC-Glo I/II luminescence, 2 h; series mostly up to 92.4 µM. An excerpt: U.S. Tox21 Program National Center for Advancing Translational Sciences [NCATS] NIH Chemical Genomics Center [NCGC] U.S. Environmental Protection Agency [EPA] National Institutes of Environmental Health Sciences [NIEHS] National Toxicology Program [NTP] U.S. Food and Drug Administration [FDA] Tox21 Assay Overview: Histone deacetylases (HDACs) are a group of epigenetic enzymes that regulate gene expression by histone deacetylation. HDACs are capable of introducing epigenetic modifications and such aberrations contribute to the onset and progression of several human diseases, thus making HDACs a popular therapeutic target. For identifying endogenous class I/II HDAC inhibitors a homogenous, luminogenic HDAC I/II cell based assay was used to measure the relative activity of class I and II HDACs from cells. Wild type HCT-116 cells were used to screen Tox21 libraries for identifying class I/II HDAC inhibitors.
Tox21 Assay Protocol Summary: HCT-116 cells were dispensed at 1,500 per well in 5uL of culture medium into white solid bottom 1536-well plates (Greiner Bio-One, Monroe, NC) using a Multidrop Combi (Thermo Scientific, Waltham, MA) dispenser. The assay plates were incubated at 37 C and 5% CO2 for an overnight, and then 23nL of compounds dissolved in DMSO and positive control were transferred using a Pintool station (Wako, San Diego, CA). The assay plates were incubated at 37C and 5% CO2 for 2hr. After compound treatment, 4uL of HDAC-Glo reagent (Promega Corporation, Madison, WI) was added to each well of the assay plates using Flying Reagent Dispenser (FRD, Aurora Discovery, San Diego, CA) and incubated the assay plates at room temperature for 30min. The luminescence signal was quantified using a ViewLux plate reader (Perkin Elmer, Shelton, CT).
In general terms: qHTS replaces the single test concentration by a dilution series.
On to `Nc1ncnc2c1ncn2[C@@H]1O[C@H](CO)[C@@H](O)[C@H]1O`, for which the Potency entry is “inactive”. `CCC(C)CCCC(C)(C)O` (stereo not given): the Potency result was “inactive”. As to `CC(C)(C)NCC(O)COc1ccc(NC(=O)NC2CCCCC2)cc1` (stereo not given), the Potency entry was “inactive”.

For `O=C(OC1C[C@H]2CC[C@@H](C1)[N+]21CCCC1)C(O)(c1ccccc1)c1ccccc1` (stereo not given in full), the Potency result was “inactive”. Regarding `C=CCCC`, the Potency result was “inactive”. In the case of `COc1ccc(/C(C)=C/C(=O)O)c(OC)c1`, the Potency entry was “inactive”. Still for that read-out and setting: for `CC(C)Cc1nccs1` the value was “inactive”; for `CC(=O)c1ccc(Cl)c(Cl)c1Cl`, “inactive”. `Cc1ccc(S(=O)(=O)NC(=O)NC2CCCC2)cc1`: the Potency entry is “inactive”. As for `CC(C)(C(=O)O)c1ccc(C(O)CCCN2CCC(C(O)(c3ccccc3)c3ccccc3)CC2)cc1` (stereo not given), the Potency result was “inactive”.

As for `C[C@H](N)C(=O)N[C@@H](C)C(=O)NC1[C@H]2CN(c3nc4c(cc3F)c(=O)c(C(=O)O)cn4-c3ccc(F)cc3F)C[C@@H]12` (stereo not given in full), the Potency entry was “inactive”. On to `CC(C)CCCCCCCOC(=O)c1ccc(C(=O)OCCCCCCCC(C)C)c(C(=O)OCCCCCCCC(C)C)c1`, for which the Potency result was “inactive”. On the same count and under the same terms, for `CCCCCCCCS` the value was “inactive”. The same measure, in the same setting: for `O=C(OCCCCCOC(=O)c1ccccc1)c1ccccc1` the value was “inactive”. Take `COC=O`: the activity change, negative = inhibition is 0.883% [at 8.39 µM]. Consider `CCCCOC(=O)CC#N`, for which the Potency result is “inactive”. On to `O=C(O)c1ccc2c(c1)nc(C(=O)NC1CCN(C3CC3)CC1)n2Cc1cc(-c2ccc(Cl)s2)on1`, for which the activity change, negative = inhibition is -4.76% [at 19 µM]. Take `O=C(OCCN1CCOCC1)c1cccnc1Nc1cccc(C(F)(F)F)c1`: the Potency entry is “inactive”.

As to `CCc1ccc2c(c1)C(=O)c1ccccc1C2=O`, the Potency was 0.77 µM (active). Still for that read-out and setting: for `CCC[Si](OC)(OC)OC` the value was “inactive”; for `O=C(O)c1cc(C(=O)O)c(C(=O)O)cc1C(=O)O`, “inactive”; for `OCCOc1cccc(OCCO)c1`, 24.3 µM (active).

For the compound `O=c1[nH][nH]c2ccccc12`, the Potency entry was “inactive”. `CC1(C)C(=O)NC(=O)N1CO`: the Potency entry was “inactive”. Take `O=C(O)c1ccc2cc(O)ccc2c1`: the Potency entry is “inactive”. As for `CCCCCCC/C=C/C=O`, the Potency entry is “inactive”. In the case of `COc1cc(CNC(=O)CCCC/C=C/C(C)C)ccc1O`, the Potency result is “inactive”. On the same count and under the same terms, for `COc1cc(C)c(Cc2cnc(N)nc2N)cc1OC` the value was “inactive”; for `Cc1cc(C)c(C)c(O)c1`, “inactive”; for `N#C[C@@H]1CC(F)(F)CN1C(=O)CNC1CC2CCC(C1)N2c1ncccn1` (stereo not given in full), “inactive”.

Turning to `CCOCCn1c(N2CCCN(C)CC2)nc2ccccc21`, the Potency result is “inactive”. On the same count and under the same terms, for `CC1(C)[C@@H]2CC[C@]3(C2)[C@@H]1C(=O)CCC3(C)C` the value was “inactive”; for `CC(C)NC(=O)c1ccccc1N`, “inactive”; for `C[C@@H](O)[C@H]1C(=O)N2C(C(=O)O)=C(S[C@@H]3CN[C@H](CNS(N)(=O)=O)C3)[C@H](C)[C@H]12`, “inactive”. On the same count and under the same terms, for `COc1ccc(/C=C/S(=O)(=O)NC(=O)c2ccc(C)cc2Cl)cc1` the value was “inactive”; for `Cc1cc(SC2=C(O)C[C@@](CCc3ccc(N)cc3)(C(C)C)OC2=O)c(C(C)(C)C)cc1CO`, “inactive”; for `CCOC(C)OCC`, “inactive”. Still for that read-out and setting: for `NC(=O)c1cc[n+](CC2=C(C(=O)[O-])N3C(=O)[C@@H](NC(=O)Cc4cccs4)[C@H]3SC2)cc1` the value was “inactive”; for `Nc1ccc(F)cc1F`, “inactive”; for `O=C1c2ccccc2C(=O)C1c1ccc2cc(S(=O)(=O)O)cc(S(=O)(=O)O)c2n1`, 0.589 µM (active).

For the origin of these results see PubChem BioAssay (Tox21).
